The values that follow come from the supplement of paper PMC10338343.

± gives the standard deviation. Bounds are passed on as bounds.

The experiment has as its system EfPiwi piRISC loaded with piRNA #1 (26 nt). In words: pre-steady-state target cleavage rate (min^-1); auxiliary factor: 500 nM Ephydatia muelleri Gtsf1; guide: piRNA #1 5'p-UGAGGUAGUAGGUUGUAUAGUAUCCA; MIWI and MILI are mouse PIWI proteins and EfPiwi is from a freshwater sponge; tags in brackets are library labels; higher = faster piRNA-guided slicing of the target. As for the experimental part: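 Cleave-'n-Seq: a library of target RNAs (target site in constant flanks) at […] was incubated with 1 nM active freshwater sponge Ephydatia fluviatilis Piwi piRISC (synthetic 5'-monophosphorylated piRNA guide) with or without 500 nM EmGtsf1 at 33 °C for 1 min to 16 h. Uncleaved targets were sequenced and the pooled three trials fitted to a burst-and-steady-state model to give the pre-steady-state cleavage rate (min^-1). Sequence is the target site only. Fits with R² ≤ 0 are excluded.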
As for GGAGACCUAUGAUAUGUUGCAACUACCACA, the “pre-steady-state target cleavage rate” value was less than 0.0001.

As for GGAGAGGAUACUAUACAGACCUACUACCUCA, the “pre-steady-state target cleavage rate” value was 0.00626 ± 0.0046.

For the sequence GGAGACCUAACCAUACAACCUACUACCUCA, the “pre-steady-state target cleavage rate” value came out at 0.0143 ± 0.0069.

In the case of GGAGACCAUACUAUACAUCGUACUACCUCA, the “pre-steady-state target cleavage rate” value was 0.0027 ± 0.0021.

For GGAGUGGAUACUAUAGAACCUUCUACCUCA, the “pre-steady-state target cleavage rate” value was found to be 0.00334 ± 0.0018.

As to GGAGACCUUACUAUACAACACUACUACCUCA, the “pre-steady-state target cleavage rate” value came out at 0.0118 ± 0.0053.

Consider GGAGACCUUACAAUACAACCUACUACCUCA, for which the “pre-steady-state target cleavage rate” value was 0.0117 ± 0.0048.

Consider GGAGUGGAUACUAUUACAACCUACUACCUCA, for which the “pre-steady-state target cleavage rate” value came out at 0.131 ± 0.047.

Regarding GGAGACCUUACUAUACAACUUACUACCUCA, the “pre-steady-state target cleavage rate” value came to 0.00902 ± 0.0051.

Take GGAGAGGACUACUAUACAACCUACUACCUCA: the “pre-steady-state target cleavage rate” value came to 0.00553 ± 0.0037.

On to GGAGAGGAUACUAUACAACCAACUACGUCA, for which the “pre-steady-state target cleavage rate” value came to 0.00338 ± 0.0016.

For the sequence GGAGUGGAUACUAUACAACGAUCUACCUCA, the “pre-steady-state target cleavage rate” value was found to be 0.00198 ± 0.0014.

Take GGAGUGGAUACUAUACAACCUUCUACCACA: the “pre-steady-state target cleavage rate” value turned out to be 0.00272 ± 0.0016.

Turning to GGAGACCUUACUAUACAACCUACUACCUGA, the “pre-steady-state target cleavage rate” value worked out at 0.00415 ± 0.0019.

Take GGAGUGCAUACUAUACUACCUACUACCUCA: the “pre-steady-state target cleavage rate” value amounted to 0.00588 ± 0.0029.

Regarding GGAGUGGAUACAAUACAACCUACAACCUCA, the “pre-steady-state target cleavage rate” value was 0.00248 ± 0.0013.

In the case of GGAGUGGAUUCUAUACAUCCUACUACCUCA, the “pre-steady-state target cleavage rate” value is 0.00479 ± 0.0026.

For the sequence GGAGUGGAUACUAUACAACGUACUACGUCA, the “pre-steady-state target cleavage rate” value is 0.0036 ± 0.0015.

In the case of GGAGACGAUACUAUACAACCUACAACCACA, the “pre-steady-state target cleavage rate” value worked out at 0.00436 ± 0.0022.

GGAGAGCAUACAAUACAACCUACUACCUCA: the “pre-steady-state target cleavage rate” value came to 0.00861 ± 0.0046.

GGAGUGGUUACUAUACAACCUACUACCUGA: the “pre-steady-state target cleavage rate” value was found to be 0.00386 ± 0.0014.

For GGAGAGGAUACUCAUACAACCUACUACCUCA, the “pre-steady-state target cleavage rate” value was 0.0605 ± 0.024.

For GGAGACCUAUGUUAUACAACCUACUACCUCA, the “pre-steady-state target cleavage rate” value stood at 0.0122 ± 0.0063.

With GGAGACGAUACUAUACAACCUACUACCUCCA, the “pre-steady-state target cleavage rate” value worked out at 0.02 ± 0.0073.

Regarding GGAGAGGAUACUAUACAACGUACAACCUCA, the “pre-steady-state target cleavage rate” value turned out to be 0.00357 ± 0.0017.

Regarding GGAGACCUAUGUAUACAACCUACAUGCUCA, the “pre-steady-state target cleavage rate” value was less than 0.0001.

On to GGAGUGGAUACUAUACAACCUACAACGUCA, for which the “pre-steady-state target cleavage rate” value was 0.00302 ± 0.0017.

On to GGAGAGCAUACUAUACAACCUACUACGUCA, for which the “pre-steady-state target cleavage rate” value is 0.00351 ± 0.0025.

GGAGACCAUACUAUACAACCACUACCUCA: the “pre-steady-state target cleavage rate” value was 0.00558 ± 0.0034.

For the sequence GGAGAGCAUACUAUACAACCUACUACCUCA, the “pre-steady-state target cleavage rate” value is 0.0285 ± 0.012.

Consider GGAGACCAUUCUAUACAUCCUACUACCUCA, for which the “pre-steady-state target cleavage rate” value is 0.00435 ± 0.0029.

As for GGAGUGGAUCCUAUACAACCUACUACCUCA, the “pre-steady-state target cleavage rate” value is 0.111 ± 0.058.

On to GGAGUGGAUACUAUUCUACCUACUACCUCA, for which the “pre-steady-state target cleavage rate” value amounted to 0.00571 ± 0.0035.

GGAGUGGAUACUAUACCACCUACUACCUCA: the “pre-steady-state target cleavage rate” value came to 0.0104 ± 0.004.

Turning to GGAGACGAUCACUAUACAACCUACUACCUCA, the “pre-steady-state target cleavage rate” value is 0.0768 ± 0.029.

In the case of GGAGACGAUUCUAUACAACCUACAACCUCA, the “pre-steady-state target cleavage rate” value worked out at 0.00277 ± 0.0012.

Take GGAGACCAUACUAUACAACCUACUACCACA: the “pre-steady-state target cleavage rate” value was found to be 0.00574 ± 0.002.

Regarding GGAGUGGAUACUAUAAAACCUACUACCUCA, the “pre-steady-state target cleavage rate” value is 0.00522 ± 0.0025.

Consider GGAGUGGAUACUAUACAACCUACAUACCUCA, for which the “pre-steady-state target cleavage rate” value was 0.00344 ± 0.0016.

Consider GGAGAGGAUACUAUAGAACCUACUACCUGA, for which the “pre-steady-state target cleavage rate” value was 0.00264 ± 0.0017.
